Here are results for 35 molecules from PubChem BioAssay (EPA / NIEHS).

Results filed as inconclusive are left out. Calls of active or inactive are those of the source. Rule for the calls: active = hit-call score of the fitted dose curve at least 0.9, where 1 is the maximum; inconclusive = response in the unintended direction; inactive = score below 0.9.

Assay [1] in a line: TOX21_p53_BLA_p2_viability: Viability Assessment in the Tox21 HCT-116 p53 Agonism Beta-lactamase Assay, Phase 2 (AID 2283591).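 Note: compound exposure lasted 16 h at 37 °C; actives lower the ATP signal meaning cytotoxicity.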 Summed up: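 HCT-116 p53-bla cells (4000/well) rested 5 h at 37C, then received compounds in DMSO (217-fold dilution) for 16 h at 37C, 5% CO2. After the CCF4 read, CellTiter-Glo was added; ATP luminescence was read after 30 min at room temperature.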

Assay [2] addresses Cellular tumor antigen p53 (Homo sapiens) (UniProt P04637). Kind of assay: TOX21_p53_BLA_p2_ratio: Tox21 HCT-116 p53 Agonism Beta-lactamase Assay, Ratio, Phase 2 (AID 2283592). The gist of the method:
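Cleaved-to-uncleaved substrate ratio (460 vs 530 nm) measured in HCT116 cells with an inducible beta-lactamase reporter linked to p53 activity. Compounds incubated 16 h at 37C before 2 h room-temperature CCF4-AM loading.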

A short description of assay [3]: TOX21_p53_BLA_p3_viability: Viability Assessment in the Tox21 HCT-116 p53 Agonism Beta-lactamase Assay, Phase 3 (AID 2283593).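 Note: cells exposed to compound for 16 h before reading.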 Summed up: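 HCT-116 cells (4000/well) rested 5 h at 37C, then got DMSO compounds by pin tool (217-fold dilution) for 16 h at 37C, 5% CO2. After the bla read, CellTiter-Glo was added and luminescence read at 30 min, room temperature.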
The target of assay [4] is Cellular tumor antigen p53 (Homo sapiens) (UniProt P04637). The assay is described as follows: TOX21_p53_BLA_p4_ratio: Tox21 HCT-116 p53 Agonism Beta-lactamase Assay, Ratio, Phase 4 (AID 2283601). Summed up: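 HCT116 cells carrying an inducible beta-lactamase reporter were plated at 4000 cells/well, rested 5 h, then exposed to compounds in DMSO (217-fold dilution) for 16 h at 37C. CCF4-AM substrate was loaded 2 h at room temperature; 460/530 nm emission ratio scored gain-of-signal versus DMSO.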

The target is the same in assay [5]. The assay is described as follows: TOX21_p53_BLA_p3_ratio: Tox21 HCT-116 p53 Agonism Beta-lactamase Assay, Ratio, Phase 3 (AID 2283596). The gist of the method: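 Cells were seeded at 4000/well, rested 5 h at 37C, then dosed with DMSO compound solutions (217-fold dilution) for 16 h. CCF4-AM substrate was loaded for 2 h at room temperature, and the 460/530 nm emission ratio was fitted for gain of signal versus DMSO.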

Assay [6] can be described thus: TOX21_p53_BLA_p4_viability: Viability Assessment in the Tox21 HCT-116 p53 Agonism Beta-lactamase Assay, Phase 4 (AID 2283597).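 Note: hits lower the luminescence signal meaning cytotoxicity.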 The gist of the method:
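Viability is taken as cellular ATP: after 16 h compound exposure of HCT116 cells and a 2 h room-temperature CCF4-AM substrate step, CellTiter-Glo reagent is added and luminescence is measured 30 min later.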

For assay [7], the target named is Cellular tumor antigen p53 (Homo sapiens) (UniProt P04637). Kind of assay: TOX21_p53_BLA_p5_ratio: Tox21 HCT-116 p53 Agonism Beta-lactamase Assay, Ratio, Phase 5 (AID 2283599). Summed up:
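HCT-116 cells carrying a p53-inducible beta-lactamase reporter were seeded at 4000 cells/well and dosed after 5 h with compound in DMSO (217-fold dilution). After 16 h at 37C, CCF4-AM substrate was added for 2 h, and the 460/530 nm emission ratio was scored as gain-of-signal versus DMSO.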

The nature of assay [8]: TOX21_p53_BLA_p5_viability: Viability Assessment in the Tox21 HCT-116 p53 Agonism Beta-lactamase Assay, Phase 5 (AID 2283600). The gist of the method: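 Viability is taken from cellular ATP content, measured by luciferase luminescence in the same wells after the beta-lactamase ratio read. Cells are seeded at 4000 per well and exposed to DMSO-dissolved compounds, diluted 217-fold, for 16 h.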

In general, AC50 refers to the midpoint of the concentration-response curve, whichever way the signal moves.

Chain of Cellular tumor antigen p53 (Homo sapiens) (P04637 whole entry, looked up): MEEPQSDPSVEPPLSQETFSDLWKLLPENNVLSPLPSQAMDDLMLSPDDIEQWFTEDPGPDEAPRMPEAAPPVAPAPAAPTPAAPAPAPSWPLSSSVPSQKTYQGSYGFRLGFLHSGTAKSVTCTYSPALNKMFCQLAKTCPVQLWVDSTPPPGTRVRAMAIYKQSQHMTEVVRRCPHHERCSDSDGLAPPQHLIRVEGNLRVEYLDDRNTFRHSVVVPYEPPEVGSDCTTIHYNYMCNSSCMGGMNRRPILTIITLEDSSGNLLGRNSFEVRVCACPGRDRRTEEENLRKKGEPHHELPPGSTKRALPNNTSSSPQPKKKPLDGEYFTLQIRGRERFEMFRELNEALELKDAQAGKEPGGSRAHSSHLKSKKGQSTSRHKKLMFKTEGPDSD

As to `C[C@]12CC[C@@H]3c4ccc(OS(=O)(=O)O)cc4CC[C@H]3[C@@H]1CCC2=O`, the molecule was called inactive in assay [1], in assay [2], in assay [3] and in assay [4].
Turning to `CCOC(=O)O[C@]1(C(=O)OCCl)CC[C@H]2[C@@H]3CCC4=CC(=O)C=C[C@]4(C)[C@H]3[C@@H](O)C[C@@]21C`, the outcome in assay [1], in assay [2] and in assay [5] was inactive.
As for `CO/N=C(\C(=O)N[C@@H]1C(=O)N2C(C(=O)[O-])=C(C[n+]3ccc(N)n3CCO)CS[C@H]12)c1csc(N)n1`, the outcome in assay [1], in assay [2], in assay [5], in assay [6], in assay [7] and in assay [8] was inactive.
Take `CCOc1ccc(O)cc1`: the molecule was classed as inactive in assay [1], in assay [2] and in assay [5].
As to `OCCCCCCO`, the call in assay [1], in assay [2], in assay [5], in assay [6], in assay [7] and in assay [8] was inactive.
Take `CCOc1ccc2nc(N)sc2c1`: the call in assay [1], in assay [2], in assay [5], in assay [6], in assay [7] and in assay [8] was inactive.
As for `OCC=CCO`, the molecule was called inactive in assay [1], in assay [2], in assay [5], in assay [6] and in assay [7].
With `O=C(O)[C@@H]1C[C@H](CP(=O)(O)O)CCN1`, the molecule was classed as inactive in assay [1], in assay [2], in assay [5], in assay [6] and in assay [7].
For `NCc1ccccc1CC(=O)N[C@@H]1C(=O)N2C(C(=O)O)=C(CSc3nnnn3CC(=O)O)CS[C@H]12`, the call in assay [1], in assay [2], in assay [5], in assay [6], in assay [7] and in assay [8] was inactive.
Regarding `CC(=O)OCC(=O)[C@@]1(O)[C@H](OC(C)=O)C[C@H]2[C@@H]3CCC4=CC(=O)C=C[C@]4(C)[C@@]3(F)[C@@H](O)C[C@@]21C`, the outcome in assay [1], in assay [2], in assay [5] and in assay [6] was inactive.
On to `CC(CNC(=O)c1cccnc1)NC(=O)c1cccnc1` (stereo unspecified), for which the outcome in assay [1], in assay [2] and in assay [5] was inactive.
Consider `ClC(Cl)(Cl)c1ccc(C(Cl)(Cl)Cl)cc1`, for which the result in assay [1], in assay [2], in assay [5], in assay [6], in assay [7] and in assay [8] was inactive.
As to `NC(=O)[C@H]1O[C@@H](O)[C@H](O)[C@@H](O)[C@@H]1O`, the call in assay [1], in assay [2], in assay [5], in assay [6], in assay [7] and in assay [8] was inactive.
For `CC(=O)Nc1ccc(N)cc1`, the molecule was classed as inactive in assay [1], in assay [2], in assay [3] and in assay [4].
Take `CC(C)SCc1ccco1`: the molecule was called inactive in assay [1], in assay [2], in assay [5], in assay [6] and in assay [7].
With `O=C(OC1C[C@H]2CC[C@@H](C1)[N+]21CCCC1)C(O)(c1ccccc1)c1ccccc1` (stereo partly specified), the molecule was classed as inactive in assay [1], in assay [2], in assay [3] and in assay [4].
`CCC(=O)OC/C=C/c1ccccc1`: the call in assay [1], in assay [2], in assay [5], in assay [6] and in assay [7] was inactive.
On to `Oc1cc(O)c2c(c1)O[C@H](c1ccc(O)c(O)c1)[C@H](O)C2`, for which the molecule was called inactive in assay [1], in assay [2], in assay [5], in assay [6], in assay [7] and in assay [8].
Regarding `CN=C(N)NC(=O)Nc1c(C)cccc1C`, the outcome in assay [1], in assay [2], in assay [5] and in assay [6] was inactive.
`CC(C)(C)C1(CCc2ccc(Cl)cc2)CO1` (stereo unspecified): the call in assay [1], in assay [2], in assay [5], in assay [6], in assay [7] and in assay [8] was inactive.
`CCCCCCOc1ccccc1C(N)=O`: the call in assay [1], in assay [2], in assay [5], in assay [6], in assay [7] and in assay [8] was inactive.
In the case of `O=Cc1ccc(Cl)c(Cl)c1`, the result in assay [1], in assay [2], in assay [5] and in assay [6] was inactive.
In the case of `CCN(CC)CCOc1ccc2nc(N(C)C)sc2c1`, the result in assay [1], in assay [2], in assay [5], in assay [6], in assay [7] and in assay [8] was inactive.
In the case of `CC(=O)O[C@H]1C[C@@]2(C)[C@@H](C[C@@H](O)[C@H]3[C@@]4(C)CC[C@@H](O)[C@@H](C)[C@@H]4CC[C@@]32C)/C1=C(\CCC=C(C)C)C(=O)O`, the result in assay [1], in assay [2], in assay [5], in assay [6], in assay [7] and in assay [8] was inactive.
Regarding `CCC(=O)O[C@]1(C(=O)CCl)[C@@H](C)C[C@H]2[C@@H]3CCC4=CC(=O)C=C[C@]4(C)[C@@]3(F)[C@@H](O)C[C@@]21C`, the result in assay [1], in assay [2], in assay [3] and in assay [4] was inactive.
As for `c1ccc2cc(C3=NCCN3)ccc2c1`, the molecule was called inactive in assay [1], in assay [2], in assay [5], in assay [6] and in assay [7].
Take `CN(C)CCOC(c1ccc(Cl)cc1)c1ccccn1` (stereo unspecified): the call in assay [1], in assay [2], in assay [5], in assay [6] and in assay [7] was inactive.
For `Cc1cc(C)cc(N)c1`, the result in assay [1], in assay [2], in assay [5], in assay [6], in assay [7] and in assay [8] was inactive.
As for `CCOC(=O)OC(C)OC1=C(C(=O)Nc2ccccn2)N(C)S(=O)(=O)c2ccccc21` (stereo unspecified), the result in assay [1], in assay [2], in assay [5], in assay [6], in assay [7] and in assay [8] was inactive.
Turning to `CC1(C)CC(OC(=O)CCCCCCCCC(=O)OC2CC(C)(C)NC(C)(C)C2)CC(C)(C)N1`, the result in assay [1], in assay [2], in assay [5] and in assay [6] was inactive.
As to `Cc1nc2n(c(=O)c1CCN1CCC(c3noc4cc(F)ccc34)CC1)CCCC2`, the molecule was classed as inactive in assay [1], in assay [2], in assay [5] and in assay [6].
For `O=C(Cn1ccnc1[N+](=O)[O-])NCCO`, the molecule was classed as inactive in assay [1], in assay [2], in assay [5], in assay [6], in assay [7] and in assay [8]. In addition, the outcome in assay [4] was inactive.
Regarding `C=CC1=C(C)C2=CC3=NC(=C(CC(=O)[O-])C4=NC(=C(C)C4=C([O-])[O-])C=c4[n-]c(c(C)c4CC)=CC1=N2)[C@@H](CCC(=O)[O-])[C@@H]3C.[Cu+2].[Na+].[Na+].[Na+]`, the outcome in assay [1], in assay [2], in assay [5], in assay [6], in assay [7] and in assay [8] was inactive. Further, the outcome in assay [4] was inactive.
As for `CCCCCN(CCCCC)C(=O)C(CCC(=O)O)NC(=O)c1ccc(Cl)c(Cl)c1` (stereo unspecified), the call in assay [1], in assay [2], in assay [5], in assay [6], in assay [7] and in assay [8] was inactive. Moreover, the result in assay [4] was inactive.
On to `O=C(O)Cn1c(C(=O)Nc2nc(-c3ccccc3Cl)cs2)cc2ccccc21`, for which the outcome in assay [1], in assay [2], in assay [5] and in assay [4] was inactive. Besides, the AC50 in assay [6] is 38.9 µM (active); in assay [7], 37.1 µM (active); in assay [8], 40.7 µM (active).
